Measurements published in PubChem BioAssay AID743167 (National Center for Advancing Translational Sciences (NCATS), 2013).
Several values for one entry are separate records, joined by “and”; a condition that tells them apart may be missing. Equal entries are not always repeated. Results filed as inconclusive are left out. Activity calls are given as the source filed them. The call rests on the fitted dose curve; in most records, active means well fitted activation curve with a large enough effect; inconclusive means small, poorly fitted or top-dose-only effect; inactive means flat fitted curve, though single readings scatter.

Assay: Extended Characterization of HPGD Inhibitors: PGE2 Assay in A549 Cells
Conditions: PGE2 HTRF level, 16 h
Description: The central role of HPGD is to inactivate prostaglandins such as prostaglandin E2 (PGE2) or prostaglandin D2 (PGD2). These prostaglandins are involved in a number of processes, including inflammation, differentiation, and cellular signaling, which makes HPGD an important target for pharmacological intervention. A number of prostaglandins of particular biological interest have been identified as substrates of HPGD. […] Over-production of PGE2 has been reported to promote tumor-associated neovascularization, cell proliferation, and tumor growth. […] In this orthogonal assay, we set out to measure if compounds were able to increase PGE2 production NIH Chemical Genomics Center [NCGC] NIH Molecular Libraries Probe Centers Network [MLPCN] MLPCN Grant: MH084681 Assay Submitter (PI): Structural Genomics Consortium
A549 cells, LNCaP cells or media were dispensed in 384-well plates (ProxiPlate-384 Plus, PerkinElmer, Shelton, CT) at 5,000 cells/9.9 uL/well using a CappAero384 multichannel pipette (Odense, Denmark). Separately on the plate, 10 uL of PGE2 calibration standards at a starting assay concentration of 5,000 pg/mL (1:2 dilution, 12-points, n = 1, prepared in media, Cisbio, Bedford, MA) were dispensed. Compounds (100 nL, final concentration range from 41.9 nM to 100 uM) were transferred using an ATS Acoustic Liquid Dispenser (EDC Biosystems, Fremont, CA). After being mixed using an automated liquid handler (CyBio, Jena, Germany), samples were incubated (37 deg C, 5% CO2, under a humidified atmosphere) for 16 hours. PGE2 labeled conjugates were added to each well, first 5 uL of PGE2-d2, followed by 5 uL of anti-PGE2-cryptate, centrifuged (1,500 rpm, 15 sec) and incubated (RT, protected from light) for 5 hours. Time-resolved fluorescence intensity (320 nm excitation, 615 and 665 nm emission) was measured using an Envision plate reader (PerkinElmer). Data was expressed as the ratio of 665 nm/615 nm emissions. Concentration (pg/mL) of samples were calculated from a 4-parameter logistic calibration curves of the PGE2 standards.

SMILES | Potency
CC(C)(C)c1ccc(-n2cnc3cc(C(=O)N4CCCCC4)ccc32)cc1 | 20.9 µM (active)
Cc1ccc(-n2cnc3cc(C(=O)N4CCCCC4)ccc32)cc1 | 0.469 µM (active)
CC(C)(C)n1cnc2cc(C(=O)N3CCCCC3)ccc21 | 2.09 µM (active)
Cc1ccc(-n2c(C)cc(-c3nnc4n3CCCCC4)c2C)cc1 | 0.166 µM (active)
Cc1cccc(-n2cnc3cc(C(=O)N4CCC(Br)CC4)ccc32)c1 | 1.18 µM (active)
COc1ccccc1-n1cnc2cc(C(=O)N3CCCCC3)ccc21 | 16.6 µM (active)
CCCCC[C@H](O)/C=C/[C@H]1[C@H](O)CC(=O)[C@@H]1C/C=C\CCCC(=O)O | 0.148 µM (active)
COc1ccc(CSc2nc3ncc(Br)cc3[nH]2)cc1F | 7.43 µM (active)
Brc1cnc2nc(SCc3ccncc3)[nH]c2c1 | 0.833 µM (active)
O=[N+]([O-])c1ccc(CSc2nc3ncc(Br)cc3[nH]2)cc1 | 0.235 µM (active)
Clc1ccc(CSc2nc3ncc(Br)cc3[nH]2)cc1 | 16.6 µM (active)
Brc1cnc2nc(SCc3ccccn3)[nH]c2c1 | 5.9 µM (active)
Cc1cccc(-n2cnc3cc(C(=O)N4CCCCC4)ccc32)c1 | 0.469 µM (active)
CCCCn1cnc2cc(C(=O)N3CCCCC3)ccc21 | 2.96 µM (active)
Cc1cccc(-n2cnc3cc(C(=O)N4CCCC(C)(C)C4)ccc32)c1 | 0.743 µM (active)
c1ccc(-n2cc(-c3nnc4n3CCCCC4)c3ccccc32)cc1 | 1.66 µM (active)
CCOC(=O)c1ccc(-n2cnc3cc(C(=O)N4CCCCC4)ccc32)cc1 | 1.87 µM (active)
Brc1cnc2nc(SCc3cccnc3)[nH]c2c1 | 8.33 µM (active)
Cc1cc(-c2nnc3n2CCCCC3)c(C)n1-c1ccccn1 | 26.4 µM (active)
N#Cc1ccc(CSc2nc3ncc(Br)cc3[nH]2)cc1 | 0.332 µM (active)

SMILES | Potency
O=[N+]([O-])c1ccccc1CSc1nc2ncc(Br)cc2[nH]1 | 0.148 µM (active)
Cc1cc(-c2nnc3n2CCCCC3)c(C)n1-c1cccc(C#N)c1 | 2.64 µM (active)
CC(C)(C)c1cccc(-n2cnc3cc(C(=O)N4CCCCC4)ccc32)c1 | 18.7 µM (active)
COc1cccc(-n2cnc3cc(C(=O)N4CCCCC4)ccc32)c1 | 0.833 µM (active)
N#Cc1ccccc1CSc1nc2ncc(Br)cc2[nH]1 | 372 nM (active) and 7.43 µM (active) and 743 nM (active)
O=[N+]([O-])c1cccc(CSc2nc3ncc(Br)cc3[nH]2)c1 | 0.418 µM (active)
Cc1cccc(-n2cnc3cc(C(=O)N4CCCCCC4)ccc32)c1 | 2.96 µM (active)
Clc1cccc(CSc2nc3ncc(Br)cc3[nH]2)c1 | 0.296 µM (active)
Cc1cc(-c2nnc3n2CCCCC3)c(C)n1-c1ccncc1 | 33.2 µM (active)
Cc1cc(-c2nnc3n2CCCCC3)c(C)n1-c1ccc(Br)cc1 | 0.59 µM (active)
CC(C)c1cccc(-n2cnc3cc(C(=O)N4CCCCC4)ccc32)c1 | 2.35 µM (active)
Cc1cccc(-n2cnc3cc(C(=O)N4CCCC(C(F)(F)F)C4)ccc32)c1 (stereo not given) | 1.32 µM (active)
N#Cc1cccc(CSc2nc3ncc(Br)cc3[nH]2)c1 | 7.43 µM (active)
Cc1cc(-c2nnc3n2CCCCC3)c(C)n1-c1cccc(Cl)c1 | 0.59 µM (active)
Cc1cccc(-n2cnc3cc(C(=O)N4CCCC4)ccc32)c1 | 1.87 µM (active)
O=C(c1ccc2c(c1)ncn2-c1cccc(C(F)(F)F)c1)N1CCCCC1 | 2.64 µM (active)
CN1CC[C@@H](c2c(O)cc(O)c3c(=O)cc(-c4ccccc4Cl)oc23)[C@@H](O)C1 | 3.32 µM (active)
Cc1cc(-c2nnc3n2CCCCC3)c(C)n1-c1ccc(C(F)(F)F)cc1 | 0.833 µM (active)
Cc1cc(-c2nnc3n2CCCCC3)c(C)n1-c1ccccc1 | 372 nM (active) and 2.64 µM (active)
COc1ccc(-n2cnc3cc(C(=O)N4CCCCC4)ccc32)cc1 | 0.662 µM (active)
